This is an account of results in PMC7862700, “An all-to-all approach to the identification of sequence-specific readers for epigenetic DNA modifications on cytosine”.

Assay in all cases: DAPPL (digital affinity profiling via proximity ligation, sequencing); 10 mM Tris-HCl pH 7.5, 50 mM NaCl, 1 mM DTT, 4% glycerol, room temperature, 30 min; GST-TFs on glutathione beads, 16-mer random dsDNA library, 0.1% formaldehyde crosslink after washing; high values mean tight binding
The target of one assay is T1, FLI1 (Homo sapiens, UniProt Q01543 1-452).
T1 sequence: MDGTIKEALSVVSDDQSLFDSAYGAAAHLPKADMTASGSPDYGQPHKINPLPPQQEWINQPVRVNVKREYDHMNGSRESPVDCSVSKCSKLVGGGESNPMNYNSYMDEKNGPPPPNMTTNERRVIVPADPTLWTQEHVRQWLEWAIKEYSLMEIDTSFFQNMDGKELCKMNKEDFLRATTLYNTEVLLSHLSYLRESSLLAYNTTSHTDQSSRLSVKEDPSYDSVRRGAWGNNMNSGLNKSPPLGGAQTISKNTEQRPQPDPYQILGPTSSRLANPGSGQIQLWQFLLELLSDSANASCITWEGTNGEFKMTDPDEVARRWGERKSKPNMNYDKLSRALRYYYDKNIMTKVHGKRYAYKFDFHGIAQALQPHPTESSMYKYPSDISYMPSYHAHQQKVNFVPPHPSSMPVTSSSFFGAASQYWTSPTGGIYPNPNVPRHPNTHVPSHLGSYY
The settings on record: protein: recombinant; tags: N-terminal GST; dsDNA, one strand shown. In short, it runs like this:
(§1)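 Pools were built from human transcription factors expressed in yeast as GST fusions, captured on glutathione beads and DNA-barcoded, along with a tag-only sample. Incubation with 200 nmole of a 16-mer random double-stranded DNA library lasted 30 min at room temperature in Tris/NaCl/DTT/glycerol buffer, and was followed by washing, 0.1% formaldehyde crosslinking, proximity ligation, PCR amplification and Illumina NextSeq500 sequencing. Binding signal is the quotient of each hexamer's read frequency for a factor and its frequency for the tag-only sample.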

The next assay deals with T2, ELK1 (Homo sapiens, UniProt P19419 1-428).
T2 sequence: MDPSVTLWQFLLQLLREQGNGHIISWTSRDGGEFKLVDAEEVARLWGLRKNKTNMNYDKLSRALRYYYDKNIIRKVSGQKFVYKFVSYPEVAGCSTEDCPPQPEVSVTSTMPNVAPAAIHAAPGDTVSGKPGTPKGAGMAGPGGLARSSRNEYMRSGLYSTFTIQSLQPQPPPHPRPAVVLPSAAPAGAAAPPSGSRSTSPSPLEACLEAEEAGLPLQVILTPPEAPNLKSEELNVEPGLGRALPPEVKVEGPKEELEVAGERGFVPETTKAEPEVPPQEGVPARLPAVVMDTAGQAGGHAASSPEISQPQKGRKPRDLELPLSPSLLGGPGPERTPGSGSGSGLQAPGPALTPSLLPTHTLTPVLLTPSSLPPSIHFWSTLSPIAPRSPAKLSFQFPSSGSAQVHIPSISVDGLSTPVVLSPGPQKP
The conditions noted are these: protein: recombinant; tags: N-terminal GST; dsDNA, one strand shown. In short, it runs like this:
as §1

The next assay addresses T3, GABPA (Homo sapiens, UniProt Q06546 1-454).
T3 sequence: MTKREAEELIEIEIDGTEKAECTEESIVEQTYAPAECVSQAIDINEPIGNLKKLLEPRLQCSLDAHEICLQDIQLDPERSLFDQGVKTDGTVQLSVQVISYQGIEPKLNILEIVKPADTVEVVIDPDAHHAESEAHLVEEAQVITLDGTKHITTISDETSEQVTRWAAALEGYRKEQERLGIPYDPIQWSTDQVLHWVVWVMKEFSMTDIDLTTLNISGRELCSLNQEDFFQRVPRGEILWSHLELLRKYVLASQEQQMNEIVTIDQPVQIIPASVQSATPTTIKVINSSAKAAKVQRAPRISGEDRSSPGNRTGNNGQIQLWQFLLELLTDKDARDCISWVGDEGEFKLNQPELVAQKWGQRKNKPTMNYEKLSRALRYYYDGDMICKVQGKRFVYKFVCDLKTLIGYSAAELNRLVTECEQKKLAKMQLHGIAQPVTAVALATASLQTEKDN
The settings on record: protein: recombinant; tags: N-terminal GST; dsDNA, one strand shown. Summed up:
as §1

Another assay deals with T4, ERG (Homo sapiens, UniProt P11308 1-479).
T4 sequence: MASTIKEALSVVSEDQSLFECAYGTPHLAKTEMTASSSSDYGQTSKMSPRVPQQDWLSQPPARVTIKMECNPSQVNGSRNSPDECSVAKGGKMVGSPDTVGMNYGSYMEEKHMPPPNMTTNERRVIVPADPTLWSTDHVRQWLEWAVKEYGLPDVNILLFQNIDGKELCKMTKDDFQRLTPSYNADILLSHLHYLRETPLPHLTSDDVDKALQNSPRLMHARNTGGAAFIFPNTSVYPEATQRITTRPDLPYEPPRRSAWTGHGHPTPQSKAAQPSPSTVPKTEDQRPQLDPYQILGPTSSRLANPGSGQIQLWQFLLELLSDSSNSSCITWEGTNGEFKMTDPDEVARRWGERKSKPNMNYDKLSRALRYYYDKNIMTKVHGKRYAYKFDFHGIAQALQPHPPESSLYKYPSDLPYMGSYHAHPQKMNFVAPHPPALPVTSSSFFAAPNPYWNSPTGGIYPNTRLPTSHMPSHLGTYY
The settings on record: protein: recombinant; tags: N-terminal GST; dsDNA, one strand shown. Summed up:
as §1

For the next assay, the target named is ELF1 (Homo sapiens, UniProt P32519 1-619). The settings on record: protein: recombinant; tags: N-terminal GST; dsDNA, one strand shown. Summed up: as §1
ELF1, sequence (P32519 whole entry): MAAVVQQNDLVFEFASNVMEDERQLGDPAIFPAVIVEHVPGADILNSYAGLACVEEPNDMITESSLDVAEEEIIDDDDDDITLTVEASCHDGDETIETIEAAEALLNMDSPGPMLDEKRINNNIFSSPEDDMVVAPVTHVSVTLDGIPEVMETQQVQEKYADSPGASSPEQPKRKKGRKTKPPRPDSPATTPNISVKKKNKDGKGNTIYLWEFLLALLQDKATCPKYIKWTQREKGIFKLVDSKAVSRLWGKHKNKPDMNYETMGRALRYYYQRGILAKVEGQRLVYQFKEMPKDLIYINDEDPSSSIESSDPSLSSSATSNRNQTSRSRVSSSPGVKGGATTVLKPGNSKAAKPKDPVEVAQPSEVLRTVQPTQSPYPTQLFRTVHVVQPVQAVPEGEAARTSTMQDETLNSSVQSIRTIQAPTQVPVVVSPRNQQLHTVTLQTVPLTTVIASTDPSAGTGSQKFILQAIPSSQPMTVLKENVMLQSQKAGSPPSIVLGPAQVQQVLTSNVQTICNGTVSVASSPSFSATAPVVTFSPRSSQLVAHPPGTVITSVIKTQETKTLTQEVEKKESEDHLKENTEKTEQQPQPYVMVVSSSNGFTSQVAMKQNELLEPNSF
The target of another assay is T5, EHF (Homo sapiens, UniProt Q9NZC4 1-300).
T5 sequence: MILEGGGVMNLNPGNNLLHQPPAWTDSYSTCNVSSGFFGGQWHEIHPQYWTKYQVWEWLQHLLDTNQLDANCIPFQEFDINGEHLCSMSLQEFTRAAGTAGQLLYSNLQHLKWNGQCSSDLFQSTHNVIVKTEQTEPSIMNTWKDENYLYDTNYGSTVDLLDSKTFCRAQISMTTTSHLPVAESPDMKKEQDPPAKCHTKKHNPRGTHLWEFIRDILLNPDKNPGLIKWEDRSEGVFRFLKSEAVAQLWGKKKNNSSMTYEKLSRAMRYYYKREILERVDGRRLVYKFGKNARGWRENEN
The conditions noted are these: protein: recombinant; tags: N-terminal GST; dsDNA, one strand shown. In short, it runs like this:
as §1

A further assay has as its target SPI1 (Homo sapiens, UniProt P17947 1-270). The settings on record: protein: recombinant; tags: N-terminal GST; dsDNA, one strand shown. Summed up:
as §1

The target in the next assay is SPIB (Homo sapiens, UniProt Q01892 1-262). The settings on record: protein: recombinant; tags: N-terminal GST; dsDNA, one strand shown. Summed up: as §1
SPIB, sequence (Q01892 whole entry): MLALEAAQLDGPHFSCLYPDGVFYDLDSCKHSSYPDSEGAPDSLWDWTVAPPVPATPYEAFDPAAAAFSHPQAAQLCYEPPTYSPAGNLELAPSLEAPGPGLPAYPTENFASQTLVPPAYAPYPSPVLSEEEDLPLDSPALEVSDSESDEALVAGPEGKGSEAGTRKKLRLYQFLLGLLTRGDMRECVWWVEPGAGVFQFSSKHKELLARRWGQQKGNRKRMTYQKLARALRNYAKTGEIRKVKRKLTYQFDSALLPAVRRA
The target in the next assay is T6, ELK3 (Homo sapiens, UniProt P41970 1-407).
T6 sequence: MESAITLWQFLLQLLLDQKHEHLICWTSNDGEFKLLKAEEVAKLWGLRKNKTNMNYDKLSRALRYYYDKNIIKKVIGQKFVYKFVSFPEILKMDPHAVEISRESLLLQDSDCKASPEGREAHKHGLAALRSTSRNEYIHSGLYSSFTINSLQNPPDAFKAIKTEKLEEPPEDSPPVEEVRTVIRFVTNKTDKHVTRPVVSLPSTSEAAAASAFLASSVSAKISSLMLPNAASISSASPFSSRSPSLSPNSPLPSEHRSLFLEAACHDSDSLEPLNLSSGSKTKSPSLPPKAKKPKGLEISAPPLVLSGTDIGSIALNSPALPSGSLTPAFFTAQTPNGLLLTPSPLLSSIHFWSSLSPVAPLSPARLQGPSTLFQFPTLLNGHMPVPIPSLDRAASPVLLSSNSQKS
The conditions noted are these: protein: recombinant; tags: N-terminal GST; dsDNA, one strand shown. In short, it runs like this:
as §1

The target of another assay is T7, FEV (Homo sapiens, UniProt Q99581 1-238).
T7 sequence: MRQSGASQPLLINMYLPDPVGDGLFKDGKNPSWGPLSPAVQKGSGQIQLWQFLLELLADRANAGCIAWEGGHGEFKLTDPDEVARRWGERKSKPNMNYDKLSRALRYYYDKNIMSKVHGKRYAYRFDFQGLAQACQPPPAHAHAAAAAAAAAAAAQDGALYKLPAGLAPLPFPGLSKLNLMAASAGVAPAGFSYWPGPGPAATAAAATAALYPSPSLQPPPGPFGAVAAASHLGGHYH
The settings on record: protein: recombinant; tags: N-terminal GST; dsDNA, one strand shown. Summed up: as §1

For another assay, the target named is ETV5 (Homo sapiens, UniProt P41161 1-510). The conditions noted are these: protein: recombinant; tags: N-terminal GST; dsDNA, one strand shown. Summed up: as §1
ETV5, sequence (P41161 whole entry): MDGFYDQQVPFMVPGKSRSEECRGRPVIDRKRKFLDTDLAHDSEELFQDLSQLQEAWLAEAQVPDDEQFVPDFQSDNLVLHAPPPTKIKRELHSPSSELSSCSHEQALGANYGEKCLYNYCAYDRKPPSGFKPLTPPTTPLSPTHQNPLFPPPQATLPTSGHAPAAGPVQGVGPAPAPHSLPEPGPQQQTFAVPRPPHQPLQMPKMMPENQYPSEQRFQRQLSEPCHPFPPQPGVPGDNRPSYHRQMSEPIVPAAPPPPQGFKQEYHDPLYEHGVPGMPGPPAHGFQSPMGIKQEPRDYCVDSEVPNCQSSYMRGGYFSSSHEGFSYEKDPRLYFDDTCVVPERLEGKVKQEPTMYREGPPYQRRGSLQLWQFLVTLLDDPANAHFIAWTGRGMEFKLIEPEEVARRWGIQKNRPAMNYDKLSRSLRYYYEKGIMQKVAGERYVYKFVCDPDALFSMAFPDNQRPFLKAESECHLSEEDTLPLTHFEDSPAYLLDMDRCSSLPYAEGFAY
Another assay addresses HSF1 (Homo sapiens, UniProt Q00613 1-529). The conditions noted are these: protein: recombinant; tags: N-terminal GST; chain copies: 3; dsDNA, one strand shown. Summed up:
as §1

For a further assay, the target named is T8, SPIC (Homo sapiens, UniProt Q8N5J4 1-248).
T8 sequence: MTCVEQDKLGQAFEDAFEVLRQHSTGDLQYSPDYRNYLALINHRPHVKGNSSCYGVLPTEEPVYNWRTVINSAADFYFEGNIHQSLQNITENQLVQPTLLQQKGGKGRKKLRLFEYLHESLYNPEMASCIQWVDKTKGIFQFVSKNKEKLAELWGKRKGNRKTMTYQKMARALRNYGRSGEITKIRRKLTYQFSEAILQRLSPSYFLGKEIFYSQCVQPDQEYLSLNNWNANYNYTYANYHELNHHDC
The settings on record: protein: recombinant; tags: N-terminal GST; dsDNA, one strand shown. Summed up: as §1

The next assay has as its target ELF4 (Homo sapiens, UniProt Q99607 1-663). The conditions noted are these: protein: recombinant; tags: N-terminal GST; dsDNA, one strand shown. Summed up:
as §1

Another assay concerns the target T9, ELK4 (Homo sapiens, UniProt P28324-2 1-405).
T9 sequence: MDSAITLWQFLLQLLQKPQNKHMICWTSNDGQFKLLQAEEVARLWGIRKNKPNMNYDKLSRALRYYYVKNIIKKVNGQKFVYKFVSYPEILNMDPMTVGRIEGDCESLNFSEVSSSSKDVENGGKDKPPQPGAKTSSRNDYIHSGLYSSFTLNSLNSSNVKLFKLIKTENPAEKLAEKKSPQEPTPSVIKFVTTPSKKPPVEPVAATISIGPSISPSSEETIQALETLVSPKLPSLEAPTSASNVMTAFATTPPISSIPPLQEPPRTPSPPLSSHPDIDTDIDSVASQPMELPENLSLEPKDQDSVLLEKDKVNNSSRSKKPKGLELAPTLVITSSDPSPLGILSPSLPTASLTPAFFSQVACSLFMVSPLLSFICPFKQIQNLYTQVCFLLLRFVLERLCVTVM
The conditions noted are these: protein: recombinant; tags: N-terminal GST; dsDNA, one strand shown. In short, it runs like this: as §1

Another assay addresses T10, ETV2 (Homo sapiens, UniProt O00321 1-342).
T10 sequence: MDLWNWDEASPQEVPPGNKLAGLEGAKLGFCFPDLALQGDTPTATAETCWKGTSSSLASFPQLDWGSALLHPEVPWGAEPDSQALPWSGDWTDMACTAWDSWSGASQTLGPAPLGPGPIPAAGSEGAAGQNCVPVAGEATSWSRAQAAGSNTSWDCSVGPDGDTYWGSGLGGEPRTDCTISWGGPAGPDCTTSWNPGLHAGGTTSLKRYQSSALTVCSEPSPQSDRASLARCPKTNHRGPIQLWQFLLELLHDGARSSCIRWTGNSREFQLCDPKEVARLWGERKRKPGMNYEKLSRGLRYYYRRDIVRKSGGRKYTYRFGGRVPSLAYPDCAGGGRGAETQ
The settings on record: protein: recombinant; tags: N-terminal GST; dsDNA, one strand shown. In short, it runs like this:
as §1

In a further assay the target is T11, ELF3 (Homo sapiens, UniProt P78545 1-371).
T11 sequence: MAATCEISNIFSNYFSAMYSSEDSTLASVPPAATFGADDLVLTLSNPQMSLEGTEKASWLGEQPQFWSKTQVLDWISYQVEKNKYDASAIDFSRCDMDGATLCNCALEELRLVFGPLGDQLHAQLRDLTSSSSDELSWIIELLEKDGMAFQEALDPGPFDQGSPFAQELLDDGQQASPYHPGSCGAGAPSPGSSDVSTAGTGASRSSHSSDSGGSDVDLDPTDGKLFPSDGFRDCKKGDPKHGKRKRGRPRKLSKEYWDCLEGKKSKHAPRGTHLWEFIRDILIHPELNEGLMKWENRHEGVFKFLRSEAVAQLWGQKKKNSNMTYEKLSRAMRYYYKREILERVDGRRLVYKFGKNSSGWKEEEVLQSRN
The conditions noted are these: protein: recombinant; tags: N-terminal GST; dsDNA, one strand shown. In short, it runs like this: as §1

A further assay addresses ETV1 (Homo sapiens, UniProt P50549 1-477). The conditions noted are these: protein: recombinant; tags: N-terminal GST; dsDNA, one strand shown. In short, it runs like this: as §1

ELF4, sequence (Q99607 whole entry): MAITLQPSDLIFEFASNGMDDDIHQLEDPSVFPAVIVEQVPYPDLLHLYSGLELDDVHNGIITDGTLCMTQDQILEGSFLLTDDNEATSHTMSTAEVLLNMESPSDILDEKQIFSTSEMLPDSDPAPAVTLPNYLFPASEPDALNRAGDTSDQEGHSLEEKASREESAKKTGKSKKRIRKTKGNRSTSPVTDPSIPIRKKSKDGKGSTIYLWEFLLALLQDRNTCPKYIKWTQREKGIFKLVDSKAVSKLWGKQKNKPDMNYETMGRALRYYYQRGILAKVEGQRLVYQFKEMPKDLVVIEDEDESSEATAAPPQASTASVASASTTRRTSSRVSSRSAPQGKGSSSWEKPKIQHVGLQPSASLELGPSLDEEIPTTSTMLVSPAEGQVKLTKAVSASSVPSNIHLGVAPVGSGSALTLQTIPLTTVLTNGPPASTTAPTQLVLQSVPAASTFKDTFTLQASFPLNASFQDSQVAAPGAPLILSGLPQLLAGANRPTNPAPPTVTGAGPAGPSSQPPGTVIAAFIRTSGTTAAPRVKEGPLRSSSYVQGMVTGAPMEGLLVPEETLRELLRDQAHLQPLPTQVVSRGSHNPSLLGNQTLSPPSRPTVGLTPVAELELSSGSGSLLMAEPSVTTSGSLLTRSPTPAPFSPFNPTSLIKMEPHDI
HSF1, sequence (Q00613 whole entry): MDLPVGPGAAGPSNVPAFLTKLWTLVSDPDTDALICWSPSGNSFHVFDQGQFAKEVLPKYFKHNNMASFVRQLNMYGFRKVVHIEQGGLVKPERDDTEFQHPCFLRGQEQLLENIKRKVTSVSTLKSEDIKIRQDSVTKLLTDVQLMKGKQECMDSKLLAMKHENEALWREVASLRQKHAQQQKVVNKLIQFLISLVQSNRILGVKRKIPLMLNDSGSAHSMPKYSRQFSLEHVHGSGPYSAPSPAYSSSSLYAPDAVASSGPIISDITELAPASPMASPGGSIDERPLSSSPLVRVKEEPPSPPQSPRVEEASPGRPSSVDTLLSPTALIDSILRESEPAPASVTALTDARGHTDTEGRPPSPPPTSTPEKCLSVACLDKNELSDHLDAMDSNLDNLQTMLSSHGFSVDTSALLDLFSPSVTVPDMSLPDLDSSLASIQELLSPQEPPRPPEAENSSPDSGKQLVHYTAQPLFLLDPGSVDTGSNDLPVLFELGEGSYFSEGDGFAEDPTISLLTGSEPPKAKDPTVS
ETV1, sequence (P50549 whole entry): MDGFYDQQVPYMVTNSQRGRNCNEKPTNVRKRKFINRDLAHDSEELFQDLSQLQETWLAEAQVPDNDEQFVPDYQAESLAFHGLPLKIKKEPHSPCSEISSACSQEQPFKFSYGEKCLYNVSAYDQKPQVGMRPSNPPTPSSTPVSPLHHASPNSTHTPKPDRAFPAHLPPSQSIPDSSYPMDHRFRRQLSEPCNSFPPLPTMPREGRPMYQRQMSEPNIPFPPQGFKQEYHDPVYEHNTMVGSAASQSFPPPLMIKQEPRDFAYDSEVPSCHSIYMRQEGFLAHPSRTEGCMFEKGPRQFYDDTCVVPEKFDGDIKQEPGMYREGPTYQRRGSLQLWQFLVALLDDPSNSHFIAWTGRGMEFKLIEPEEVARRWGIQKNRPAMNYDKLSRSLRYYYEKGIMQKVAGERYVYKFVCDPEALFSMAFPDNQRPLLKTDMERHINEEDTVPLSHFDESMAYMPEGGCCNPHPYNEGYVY

Turning to GCAAAA, the binding signal in the assay with FLI1 is 1.04 fold enrichment (6-mer frequency, TF over GST control); with ELK1 it was 1.08 fold enrichment (6-mer frequency, TF over GST control); with GABPA, 1.08 fold enrichment (6-mer frequency, TF over GST control); with ERG it was 1.05 fold enrichment (6-mer frequency, TF over GST control); with ELF1, 1.09 fold enrichment (6-mer frequency, TF over GST control); with EHF it was 1.14 fold enrichment (6-mer frequency, TF over GST control). For the same sequence, the binding signal in the assay with SPI1 is 1.16 fold enrichment (6-mer frequency, TF over GST control); with SPIB it was 1.13 fold enrichment (6-mer frequency, TF over GST control); with ELK3, 1.15 fold enrichment (6-mer frequency, TF over GST control); in the assay with FEV, 1.08 fold enrichment (6-mer frequency, TF over GST control); in the assay with ETV5, 1.07 fold enrichment (6-mer frequency, TF over GST control); with HSF1, 1.01 fold enrichment (6-mer frequency, TF over GST control). Also, the binding signal in the assay with SPIC is 1.06 fold enrichment (6-mer frequency, TF over GST control); with ELF4, 1.13 fold enrichment (6-mer frequency, TF over GST control); with ELK4, 1.16 fold enrichment (6-mer frequency, TF over GST control); with ETV2, 1.14 fold enrichment (6-mer frequency, TF over GST control); in the assay with ELF3 it was 1.2 fold enrichment (6-mer frequency, TF over GST control); in the assay with ETV1, 1.14 fold enrichment (6-mer frequency, TF over GST control).
